Laboratory results published in PubChem BioAssay AID449768 (Vanderbilt High Throughput Screening Facility, 2010).
About 1,400 (1.3%) of roughly 110,000 compounds were called active. For the sample, actives were picked, then their nearest neighbours and some compounds at random. Values without a mark were called inactive.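 The calls were made as follows: active = Z score or B-score, a plate-position-corrected score, falls beyond the plate's 99.7% confidence bounds, in either direction; inactive = both scores lie inside the 99.7% bounds.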

The compounds below were run against Sodium-dependent dopamine transporter (Homo sapiens) (UniProt Q01959) (assay: changed hDAT dopamine uptake under cocaine IC80, either direction, primary screen, cocaine antagonist project, cell-based, LLC-PK1 hDAT, [14C]-dopamine uptake, MLSMR (AID 449768;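 also: scored against the spread of the other compound wells on the same plate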)). Conditions: LLC-PK1 hDAT cells, [14C]-dopamine uptake with cocaine IC80; at 10 µM; actives deviate in either direction.
Sequence of Sodium-dependent dopamine transporter (Homo sapiens) (Q01959 whole entry, looked up): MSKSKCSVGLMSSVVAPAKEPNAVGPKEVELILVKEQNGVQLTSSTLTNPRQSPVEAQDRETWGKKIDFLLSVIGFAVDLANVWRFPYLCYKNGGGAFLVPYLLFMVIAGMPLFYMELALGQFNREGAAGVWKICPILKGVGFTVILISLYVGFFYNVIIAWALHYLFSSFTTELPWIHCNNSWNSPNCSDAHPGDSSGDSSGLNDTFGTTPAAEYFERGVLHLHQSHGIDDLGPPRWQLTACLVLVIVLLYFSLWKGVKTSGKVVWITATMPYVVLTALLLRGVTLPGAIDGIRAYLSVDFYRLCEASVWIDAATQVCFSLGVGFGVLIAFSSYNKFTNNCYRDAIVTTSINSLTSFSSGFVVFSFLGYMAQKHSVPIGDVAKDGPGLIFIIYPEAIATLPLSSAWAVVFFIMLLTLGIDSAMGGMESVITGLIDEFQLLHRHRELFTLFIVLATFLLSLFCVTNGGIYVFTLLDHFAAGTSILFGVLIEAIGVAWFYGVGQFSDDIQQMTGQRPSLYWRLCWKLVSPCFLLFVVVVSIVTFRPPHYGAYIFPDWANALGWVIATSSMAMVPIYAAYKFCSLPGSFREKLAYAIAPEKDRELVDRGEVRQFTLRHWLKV
With `COC(=O)C1=C(c2cc3ccccc3o2)C[C@@H]2CC[C@H]1N2C(=O)NC1CCCCC1` the B-score was -0.718.
In the case of `CC(C)c1ccc(OCC(=O)N2CCN(C)CC2)c(Br)c1`, the B-score is reported as -0.237.
With `O=C(COc1ccc2ccccc2c1)N1CCN(Cc2ccncc2)CC1` the B-score was -1.8 (active).
For `COc1ccccc1CN1CCN(C(=O)Cc2ccccc2)CC1`, the B-score was 0.503.
Work on `COC(=O)C1=C(c2ccccc2)C[C@@H]2CC[C@H]1N2C(=O)N1CCCCC1` yielded a B-score of -0.0906.
